{"source": "the supplement of paper PMC9023506", "note": "Counter-ions that a name gives are not always drawn."}
{"system": "Danio rerio larvae (5 dpf)", "assay": "activity during period 15 (no stimuli), difference vs DMSO (percentage points (treated minus DMSO)); higher = more of the behaviour than the DMSO vehicle control", "conditions": "10 µM; exposure time: 3 h pre-incubation + 3 h imaging", "description": "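5-dpf wild-type zebrafish larvae were imaged in 96-well plates. They were treated with 190 Tocris FDA-approved drugs at 10 µM (1 µl/ml DMSO) for 3 h before and 3 h during imaging at 28.5 °C, 48 larvae per drug. Automated image analysis gave % time moving and optomotor responses. Values are drug group mean minus DMSO vehicle mean (n=844), in percentage points, for 10 behaviours.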"}
{"smiles": "NC(=O)c1ncn([C@@H]2O[C@H](CO)[C@@H](O)[C@H]2O)n1", "note": "[Ribavirin]", "activity during period 15": -3.78}
{"smiles": "CC(=O)NC[C@H]1CN(c2ccc(N3CCOCC3)c(F)c2)C(=O)O1", "note": "[Linezolid]", "activity during period 15": -1.07}
{"smiles": "CCOC(=O)c1ncn2c1CN(C)C(=O)c1cc(F)ccc1-2", "note": "[Flumazenil]", "activity during period 15": 11.9}
{"smiles": "N#Cc1ccc2[nH]cc(CCCCN3CCN(c4ccc5oc(C(N)=O)cc5c4)CC3)c2c1", "note": "[Vilazodone hydrochloride]", "activity during period 15": -28.4}
{"smiles": "CCc1ccc(CCOc2ccc(CC3SC(=O)NC3=O)cc2)nc1", "note": "(stereo not given) [Pioglitazone hydrochloride]", "activity during period 15": -0.879}
{"smiles": "Brc1c(NC2=NCCN2)ccc2nccnc12", "activity during period 15": -19.4}
{"smiles": "C[C@@H]1C[C@H]2[C@@H]3CCC4=CC(=O)C=C[C@]4(C)[C@@]3(F)[C@@H](O)C[C@]2(C)[C@@]1(O)C(=O)CO", "note": "[Dexamethasone]", "activity during period 15": 2.91}
{"smiles": "COC(=O)C1=C(C)NC(C)=C(C(=O)OC(C)C)C1c1cccc2nonc12", "note": "(stereo not given) [Isradipine]", "activity during period 15": -12.3}
{"smiles": "CC[C@H]1OC(=O)[C@H](C)[C@@H](O[C@H]2C[C@@](C)(OC)[C@@H](O)[C@H](C)O2)[C@H](C)[C@@H](O[C@@H]2O[C@H](C)C[C@H](N(C)C)[C@H]2O)[C@](C)(O)C[C@@H](C)CN(C)[C@H](C)[C@@H](O)[C@]1(C)O", "note": "[Azithromycin]", "activity during period 15": -17.4}
{"smiles": "CC#C[C@]1(O)CC[C@H]2[C@@H]3CCC4=CC(=O)CCC4=C3[C@@H](c3ccc(N(C)C)cc3)C[C@@]21C", "note": "[Mifepristone]", "activity during period 15": -2.26}
{"smiles": "COc1ccc([C@@H]2Sc3ccccc3N(CCN(C)C)C(=O)[C@@H]2OC(C)=O)cc1", "note": "[Diltiazem hydrochloride]", "activity during period 15": -3.65}
{"smiles": "Cc1cc2c(s1)Nc1ccccc1N=C2N1CCN(C)CC1", "note": "[Olanzapine]", "activity during period 15": 5.7}
{"smiles": "CN(C)CC/C=C1/c2ccccc2COc2ccc(CC(=O)O)cc21", "note": "[Olopatadine hydrochloride]", "activity during period 15": -6.62}
{"smiles": "CCCc1nn(C)c2c(=O)[nH]c(-c3cc(S(=O)(=O)N4CCN(C)CC4)ccc3OCC)nc12", "note": "[Sildenafil citrate]", "activity during period 15": -20.2}
{"smiles": "OCCN(CCO)c1nc(N2CCCCC2)c2nc(N(CCO)CCO)nc(N3CCCCC3)c2n1", "note": "[Dipyridamole]", "activity during period 15": -5.46}
{"smiles": "NC(=O)OCC(COC(N)=O)c1ccccc1", "note": "[Felbamate]", "activity during period 15": 0.376}
{"smiles": "CCN(CC)CCNC(=O)c1c(C)[nH]c(/C=C2\\C(=O)Nc3ccc(F)cc32)c1C", "note": "[Sunitinib malate]", "activity during period 15": -14.6}
{"smiles": "O=C(Nc1c(Cl)cncc1Cl)c1ccc(OC(F)F)c(OCC2CC2)c1", "note": "[Roflumilast]", "activity during period 15": -9.33}
{"smiles": "Cc1cccc(C)c1OCC(C)N", "note": "(stereo not given) [Mexiletine hydrochloride]", "activity during period 15": 6.49}
{"smiles": "CC(CCc1ccc(O)cc1)NCCc1ccc(O)c(O)c1", "note": "(stereo not given) [Dobutamine hydrochloride]", "activity during period 15": -8.99}
{"smiles": "CC(C)(C(=O)c1cccnc1)c1cccnc1", "note": "[Metyrapone]", "activity during period 15": -7.26}
{"smiles": "Nc1nc2c(ncn2COCCO)c(=O)[nH]1", "note": "[Acyclovir]", "activity during period 15": -4.38}
{"smiles": "C#C[C@]1(O)CC[C@H]2[C@@H]3CCC4=CC(=O)CC[C@@H]4[C@H]3CC[C@@]21CC", "note": "[Levonorgestrel]", "activity during period 15": -6.07}
{"smiles": "C[C@]12CC[C@@H]3c4ccc(O)cc4C[C@@H](CCCCCCCCC[S+]([O-])CCCC(F)(F)C(F)(F)F)[C@H]3[C@@H]1CC[C@@H]2O", "note": "(stereo not given in full)", "activity during period 15": 4.53}
{"smiles": "N#Cc1ccc(C(c2ccc(C#N)cc2)n2cncn2)cc1", "note": "[Letrozole]", "activity during period 15": 0.514}
{"smiles": "C/C(O)=C(\\C#N)C(=O)Nc1ccc(C(F)(F)F)cc1", "note": "[Teriflunomide]", "activity during period 15": 10.3}
{"smiles": "CC(=O)O[C@]1(C(C)=O)CC[C@H]2[C@@H]3C=C(C)C4=CC(=O)CC[C@]4(C)[C@H]3CC[C@@]21C", "note": "[Megestrol Acetate]", "activity during period 15": -0.283}
{"smiles": "CCCCNc1cc(C(=O)O)cc(S(N)(=O)=O)c1Oc1ccccc1", "note": "[Bumetanide]", "activity during period 15": -2.8}
{"smiles": "COc1c(C)c2c(c(O)c1C/C=C(\\C)CCC(=O)OCCN1CCOCC1)C(=O)OC2", "note": "[Mycophenolate mofetil]", "activity during period 15": -0.943}
{"smiles": "COc1ccccc1OCCNCC(O)COc1cccc2[nH]c3ccccc3c12", "note": "(stereo not given) [Carvedilol]", "activity during period 15": -6.43}
{"smiles": "Cc1ccc(N(CC2=NCCN2)c2cccc(O)c2)cc1", "note": "[Phentolamine Mesylate]", "activity during period 15": 4.99}
{"smiles": "O=C(O[C@@H]1C[C@@H]2C[C@H]3C[C@H](C1)N2CC3=O)c1c[nH]c2ccccc12", "note": "[Dolasetron mesylate]", "activity during period 15": -1.51}
{"smiles": "CN1CCC[C@@H]1Cc1c[nH]c2ccc(CCS(=O)(=O)c3ccccc3)cc12", "note": "[Eletriptan hydrobromide]", "activity during period 15": -0.424}
{"smiles": "CCc1c2c(nc3ccc(OC(=O)N4CCC(N5CCCCC5)CC4)cc13)-c1cc3c(c(=O)n1C2)COC(=O)[C@]3(O)CC", "activity during period 15": -8.3}
{"smiles": "CCCCc1nc(Cl)c(CO)n1Cc1ccc(-c2ccccc2-c2nnn[nH]2)cc1", "note": "[Losartan potassium]", "activity during period 15": 3.67}
{"smiles": "N[C@@H]1[C@H]2CN(c3nc4c(cc3F)c(=O)c(C(=O)O)cn4-c3ccc(F)cc3F)C[C@@H]12", "note": "[Trovafloxacin mesylate]", "activity during period 15": 2.91}
{"smiles": "CN(C)CCc1c[nH]c2ccc(C[C@H]3COC(=O)N3)cc12", "note": "[Zolmitriptan]", "activity during period 15": 2.6}
{"smiles": "COc1cc([C@@H]2c3cc4c(cc3[C@@H](O[C@@H]3O[C@@H]5CO[C@@H](C)O[C@H]5[C@H](O)[C@H]3O)[C@H]3COC(=O)[C@H]23)OCO4)cc(OC)c1O", "note": "[Etoposide]", "activity during period 15": -4.13}
{"smiles": "COc1cc(N)c(Cl)cc1C(=O)NC1CCN(CCCOc2ccc(F)cc2)CC1OC", "note": "(stereo not given) [Cisapride]", "activity during period 15": -0.757}
{"smiles": "COc1ccccc1OCC(O)CN1CCN(CC(=O)Nc2c(C)cccc2C)CC1", "note": "(stereo not given) [Ranolazine dihydrochloride]", "activity during period 15": 3.22}
